This is a sample that favours compounds with a hit; in the whole collection about 1.5% have one here.
Sa RN4220 lethal = S. aureus RN4220 growth inhibition. OD600, 16 h. inhibition, % (concentration not given with the values). 330,000 tested, 0.33% active. AID 1259311; in the data active = inhibition above about 85%;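 note: plate controls were untreated cells for no effect and reference antibiotic for full effect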
Sa ugtP lethal = kills S. aureus RN4220 lacking UgtP. 330,000 tested, 0.54% active. AID 1259309. S. aureus RN4220 ugtP deletion, OD600 growth, 16 h. growth inhibition, % (test concentration not listed); in the data active = growth inhibition above about 68%;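 note: plate controls were untreated wells for no effect and antibiotic for full effect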
CCHFV vOTU inh = blocks the CCHF virus ovarian tumor domain protease. inhibition, % at 11.5 µM. AID 651958. 370,000 tested, 0.55% active. CCHFV vOTU protease, Pep-AMC fluorescence; in the data active = inhibition above about 30%; note: 0% = vehicle wells with enzyme and 100% = no enzyme wells
SSB-PriA inh = blocks PriA binding to SSB C-terminal tail. AlphaScreen SSBct-PriA binding, biotinylated peptide. 430,000 tested, 0.6% active. inhibition, % at 33 µM; in the data active = inhibition mostly above about 37%, no sharp cut-off; inactive = mostly below about 20%;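 note: plate controls were negative control peptide for no effect and reference peptide for full effect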
VHR inh abs = inhibitors of human VHR1 phosphatase (DUSP3); P51452; inhibition, % at 13.3 µM; 290,000 tested, 0.52% active; recombinant VHR phosphatase, pNPP absorbance; AID 1654; in the data active = inhibition above about 50%
Target sequence (P51452 whole entry, looked up): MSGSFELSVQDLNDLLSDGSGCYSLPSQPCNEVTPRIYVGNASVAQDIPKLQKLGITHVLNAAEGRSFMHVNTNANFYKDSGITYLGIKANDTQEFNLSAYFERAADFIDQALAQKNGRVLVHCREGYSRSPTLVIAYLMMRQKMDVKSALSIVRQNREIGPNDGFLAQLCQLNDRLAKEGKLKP
An asterisk follows results filed as active; ! = a repeat was not active.

Screening CC(C)[C@H](NC(=O)Cc1ccccc1)C(=O)OCc1cc(=O)n2c(n1)sc1ccccc12 returned Sa RN4220 lethal 4, Sa ugtP lethal -7, CCHFV vOTU inh 0, SSB-PriA inh -5 and VHR inh abs 54*.
COc1cccc2cc(C(=O)NCCn3ccnc3-c3ncccn3)oc12 was read as SSB-PriA inh 46*.
For O=C(CSc1ncc(-c2ccc(Cl)c(Cl)c2)n1-c1ccc(OC(F)F)cc1)N1CCCC1 the results were SSB-PriA inh 38*.
CCCN1CCCc2cc(CCNC(=O)c3cc(Cl)ccc3OC)ccc21 was read as SSB-PriA inh 66*.
For CC(C)C(=O)Nc1cccc(NC(=S)NC(=O)c2ccc3c(c2)OCO3)c1 the results were Sa RN4220 lethal 3, Sa ugtP lethal -2, CCHFV vOTU inh -4, SSB-PriA inh -2 and VHR inh abs -3.
`CCn1cc(C(=O)O)c(=O)c2cc(F)c(N3CCN(C(=S)NC(=O)c4ccc(OC)cc4)CC3)cc21` gave Sa RN4220 lethal 99*, Sa ugtP lethal 99*, CCHFV vOTU inh 3, SSB-PriA inh 0 and VHR inh abs -4.
`CCN(CC)CCNC(=O)c1ccc2c(c1NCCO)C(=O)c1ccccc1C2=O` gave Sa RN4220 lethal 27, Sa ugtP lethal 8, CCHFV vOTU inh 59*, SSB-PriA inh 16 and VHR inh abs 24.
Cn1c(=O)cc2c3c(c(Br)ccc31)C(=O)c1ccccc1-2 was read as SSB-PriA inh -28.
For CCn1nc(-c2cccs2)nc2c(=O)n(C)c(=O)nc1-2 the results were Sa RN4220 lethal 99*, Sa ugtP lethal 100*, SSB-PriA inh -10 and VHR inh abs 90*.
Screening Cc1ccc(NC(=O)CC2(CC(=O)O)CCCC2)cc1 returned Sa RN4220 lethal 3, Sa ugtP lethal 0, CCHFV vOTU inh -10, SSB-PriA inh -7 and VHR inh abs 57*.
For CC(=O)c1c(Cc2ccccc2Cl)c[nH]c1C the results were SSB-PriA inh -11.
CCOC(=O)c1c(S(=O)(=O)NCC(=O)NCc2ccccc2Cl)c(C)n(C)c1C was read as Sa RN4220 lethal 1, Sa ugtP lethal -2, CCHFV vOTU inh 7, SSB-PriA inh 8 and VHR inh abs 10.
`NCC1CCN(c2nc3ccccc3o2)CC1` gave SSB-PriA inh -5.
For CCN(CC)c1ccc(/C=N/NS(=O)(=O)c2ccc(C)c([N+](=O)[O-])c2)cc1 the results were CCHFV vOTU inh -10 and VHR inh abs 30.
`CCN(CC)S(=O)(=O)c1ccc(N=Nc2c(C)[nH]n(C(N)=S)c2=O)cc1` gave Sa RN4220 lethal 3, Sa ugtP lethal -5, CCHFV vOTU inh 31*, SSB-PriA inh 9 and VHR inh abs 8.
`Cc1c(C(=O)NCC(c2cccc3ccccc23)N2CCOCC2)cccc1[N+](=O)[O-]` (stereo not given) gave SSB-PriA inh 2.
Screening COc1ccc(Cl)cc1-n1ccn(CC(=O)c2ccc(F)cc2)c(=O)c1=O returned SSB-PriA inh -19.
NCC(O)COc1cccc(Oc2ccccc2)c1 (stereo not given) was read as SSB-PriA inh -4.
`COc1ccc(C(=O)N(C)C2CCN(C)CC2)cc1S(=O)(=O)Nc1cc(Cl)ccc1Cl` gave Sa RN4220 lethal 8, Sa ugtP lethal 17, SSB-PriA inh -9 and VHR inh abs 52*.
For COc1ccc2nc(SCC(=O)Nc3nonc3C)[nH]c2c1 the results were Sa RN4220 lethal 5, Sa ugtP lethal 3, CCHFV vOTU inh -4, SSB-PriA inh 4 and VHR inh abs 3.
`Cc1cc(O)c2c(c1)C(=O)C13C(=C2O)C(=O)[C@H]2[C@@H](O)[C@@H]1[C@H]1[C@H](O)[C@@H]3C(=O)C3=C(O)c4c(O)cc(C)cc4C(=O)C312` (stereo not given in full) gave Sa RN4220 lethal 98*, Sa ugtP lethal 97* and SSB-PriA inh -3.
For Cc1ccc2cc(C#N)c(N3CCN(C(=O)c4cccs4)CC3)nc2c1 the results were Sa RN4220 lethal 11, Sa ugtP lethal 6, CCHFV vOTU inh 1, SSB-PriA inh -21 and VHR inh abs 51*.
`CCOCC(=O)Nc1cc(-c2cn3nc(OC)ccc3n2)ccc1OC` gave SSB-PriA inh -11.
Screening CCCCC(NC(=O)CCc1c(C)c2cc3c4c(oc3c(C)c2oc1=O)CCCC4)C(=O)O (stereo not given) returned Sa RN4220 lethal 8, Sa ugtP lethal 5, CCHFV vOTU inh -18, SSB-PriA inh -18 and VHR inh abs 58*.
Cc1cc(C(=O)N2CC(C(=O)Nc3ccc4cn[nH]c4c3)C2)no1 was read as SSB-PriA inh -4.
Cn1c(-c2ccc(Br)cc2)cnc1SCc1ccccc1 was read as SSB-PriA inh 67*.
CCSc1ccc(CC(=O)Nc2nccs2)cc1 was read as SSB-PriA inh -2.
Screening CCc1ccc2c(c1)/C(=C/C(=O)c1cccs1)C(=O)N2 returned Sa RN4220 lethal 97*, Sa ugtP lethal 97*, CCHFV vOTU inh -6, SSB-PriA inh 2 and VHR inh abs 18.
`COc1ccc(-c2c(C)oc3c4c(ccc3c2=O)OCN(CCc2cccs2)C4)cc1OC` gave SSB-PriA inh -19.
`O=C(NN=C(Cc1ncc[nH]1)c1ccccc1)c1ccncc1` gave Sa RN4220 lethal 11, Sa ugtP lethal 9 and SSB-PriA inh 48*.
`CCCN1C(=O)C(C)(C)COc2ccc(NC(=O)c3ccccc3OCC)cc21` gave SSB-PriA inh 10.
`NC(=O)c1ccc(NC(=O)COc2coc(CN3CCN(Cc4ccccc4)CC3)cc2=O)cc1` gave SSB-PriA inh -22.
`COc1ccc(C(=O)CN2CCN(CCN3C(=O)c4cccc5cccc(c45)C3=O)CC2)cc1` gave Sa RN4220 lethal 3, Sa ugtP lethal -3, CCHFV vOTU inh -8 and SSB-PriA inh 62*!.
For CC(C)S(=O)(=O)c1ccc(C(=O)Nc2nc(-c3ccccn3)cs2)cc1 the results were SSB-PriA inh 106*.
Screening NNC(=O)c1ccc(N2CCc3ccccc32)c([N+](=O)[O-])c1 returned Sa RN4220 lethal -11, Sa ugtP lethal 0, CCHFV vOTU inh 19, SSB-PriA inh 25 and VHR inh abs 14.
For O=C(Nc1nc(-c2ccccn2)cs1)c1ccccc1-n1cnnn1 the results were Sa RN4220 lethal 7, Sa ugtP lethal 5, CCHFV vOTU inh 6, SSB-PriA inh 81* and VHR inh abs 6.
For Cc1ccc(NC(=O)CCC(=O)NNC(=O)COc2ccc([N+](=O)[O-])cc2)cc1C the results were Sa RN4220 lethal 7, Sa ugtP lethal 8, CCHFV vOTU inh 11, SSB-PriA inh -5 and VHR inh abs -6.
Screening c1ccc(CSc2ccc(-c3ccccn3)nn2)nc1 returned Sa RN4220 lethal 2, Sa ugtP lethal -3, CCHFV vOTU inh -9, SSB-PriA inh 89* and VHR inh abs 2.
`CC1CCN(c2nc(-c3ccccc3)cc(C(F)(F)F)n2)CC1` gave Sa RN4220 lethal 0, Sa ugtP lethal 88*, CCHFV vOTU inh 2, SSB-PriA inh -114 and VHR inh abs 27.

Screening results (PubChem BioAssay)
